Assay outcomes from PubChem BioAssay.
CYP2C19 activ – cytochrome P450 2C19 (human) activation; recombinant CYP2C19, luciferin-H EGE luminescence; stronger effect = higher value; 0 = fully inhibited enzyme, 1 = untreated enzyme; P33261; 96,000 tested, under 10 active; AID 1025; activation factor at 5 µM;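 active means activation factor of at least 2 at 5 µM in the primary screen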;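 further: 0 = wells with 2.5 mM tranylcypromine and 1 = vehicle-only wells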
Target sequence (P33261 whole entry, looked up): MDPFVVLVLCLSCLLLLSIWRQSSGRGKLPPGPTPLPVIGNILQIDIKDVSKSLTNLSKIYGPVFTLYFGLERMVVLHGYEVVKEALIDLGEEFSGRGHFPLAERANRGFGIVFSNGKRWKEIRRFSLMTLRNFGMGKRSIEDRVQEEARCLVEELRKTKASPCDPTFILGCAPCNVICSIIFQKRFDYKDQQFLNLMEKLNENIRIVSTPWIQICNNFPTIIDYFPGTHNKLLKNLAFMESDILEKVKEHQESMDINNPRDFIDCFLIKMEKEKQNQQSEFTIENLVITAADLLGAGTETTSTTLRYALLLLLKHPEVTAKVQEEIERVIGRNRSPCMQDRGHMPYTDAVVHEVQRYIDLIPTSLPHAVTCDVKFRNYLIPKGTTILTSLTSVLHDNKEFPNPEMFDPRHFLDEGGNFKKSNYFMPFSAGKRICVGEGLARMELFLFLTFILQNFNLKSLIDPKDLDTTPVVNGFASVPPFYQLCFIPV
CYP2C19 inhib – blocks human cytochrome P450 2C19; P33261; inhibition, % at 5 µM; hit rate 21% among 96,000; CYP2C19 Supersomes, luciferin-H EGE luminescence, 30 min;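 active means CYP2C19 inhibition above a set limit at 5 µM in the primary screen, cut at about 50% in these data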;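 further: plate controls were negative control wells for no effect and 2.5 mM tranylcypromine positive control for full effect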
CYP2C9 act – increases human cytochrome P450 2C9 activity; P11712; recombinant CYP2C9, luciferin-H conversion, luminescence; stronger effect = higher value; factor 1 = untreated enzyme, 0 = blocked; activation factor at 5 µM; hit rate 1.4% among 96,000; AID 1024;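 active means activation factor of 2 or more for CYP2C9 at a 5 µM dose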;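 further: 0 = sulfaphenazole-blocked wells and 1 = vehicle-only wells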
CYP2C9 inhib – blocks human cytochrome P450 2C9 | P11712 | CYP2C9 Supersomes, luciferin-H conversion, luminescence | inhibition, % at 5 µM | hit rate 20% among 96,000;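 active means blocking of liver enzyme CYP2C9 beyond about 50% at 5 µM, limit read from the data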
PostGolgi ctrl – yeast control strain growth, post-Golgi counter-screen. efflux-deficient yeast background strain, growth absorbance A615, 16 h. inhibition, % at 10 µM. hit rate 5% among 98,000
PostGolgi yeast – growth inhibition of a yeast mutant, post-Golgi transport screen; post-Golgi transport phenotypic cell assay; inhibition, % at 10 µM; AID 739; hit rate 0.9% among 98,000;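 further: yeast cells grown in 1536-well plates; yeast grown about 18 h at 30C before absorbance read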
* hit, by the source's call; / = no result shown. An excerpt weighted towards active compounds, which were near 32% of everything screened. Unless noted, no stated cut-off is given here; in the data, active means inhibition above about 30%; inactive means the rest.

SMILES | CYP2C19 activ | CYP2C19 inhib | CYP2C9 act | CYP2C9 inhib | PostGolgi ctrl | PostGolgi yeast
O=C1CSC(c2ccccc2)N1CC12CC3CC(CC(O)(C3)C1)C2 (stereo not drawn) | 0.8 | 24.5 | 1.1 | -12.5 | 6.1 | -1.0
CCOC(=O)c1ccc(-n2c(N)c(C(=O)NCC3CCCO3)sc2=S)cc1 (stereo not drawn) | 0.8 | 17.8 | 0.2 | 82.7* | 2.6 | 5.5
Cn1c(SCc2ccc(C(=O)Nc3nccs3)cc2)nnc1-c1ccccc1 | 0.7 | 31.6 | 0.3 | 67.9* | 0.3 | -8.4
O=C(CNC(=O)Cc1ccccc1)NCC(=O)OCc1ccccc1 | 1 | -1.8 | 1.1 | -12.7 | -3.3 | -4.3
Cc1ccc(CSC2=Nc3ccccc3C3=NC(CCC(=O)NCc4ccco4)C(=O)N23)cc1 (stereo not drawn) | 0.8 | 21.1 | 0.1 | 86.9* | 10.6 | 7.3
Cc1ccc(/C=N/n2cnnc2)s1 | 0.8 | 16.0 | 0.9 | 14.3 | 3.0 | 7.7
CCOC(=O)c1[nH]c2ccc(OC)cc2c1NC(=O)CCN1CCCC(C)C1 (stereo not drawn) | 1.1 | -7.6 | 1 | -2.5 | 1.9 | -1.6
COc1cc(C(=O)O)ccc1OCc1c(C)noc1C | 1.2 | -21.3 | 1.1 | -6.8 | 8.0 | 4.9
COc1ccccc1CNC(=O)C1CCCN(S(=O)(=O)c2c(C)[nH]c(=O)[nH]c2=O)C1 (stereo not drawn) | 1.1 | -8.5 | 0.9 | 8.3 | -0.5 | 3.8
COC(=O)c1c(C)cc(OC(C)=O)c(C)c1OC(C)=O | 1 | 1.6 | 1.1 | -11.1 | 2.7 | 8.3
COc1ccc(C(=O)NCC(C)CN(C)C)cc1 (stereo not drawn) | 1.2 | -16.9 | 1.2 | -22.8 | 10.2 | -6.4
COc1ccc(/C=C2\CCOC2=O)cc1 | 1 | 4.7 | 1 | -1.8 | 15.1 | 8.8
CCOC(=O)C1CCCN(c2nc3ccccc3nc2C(C#N)C(=O)OCC)C1 (stereo not drawn) | 0.1 | 93.2* | 0 | 95.8* | 20.5 | 4.3
COC(=O)N1CC(C)N(C(=O)OC)CC1C (stereo not drawn) | 0.9 | 12.9 | 1 | 3.5 | 6.2 | 15.8
Cc1cnn(CCC(=O)NNC(=S)Nc2cccc(Cl)c2)c1 | 1 | 2.4 | 1 | -0.2 | 7.3 | 13.3
O=C(Cn1c(=O)oc2ccccc21)c1ccccc1 | 0.1 | 92.7* | 0.7 | 25.3 | 2.7 | 15.2
COC(=O)CCC(NC(=O)c1cc(-c2ccc3c(c2)OCCO3)oc1C)C(=O)OC (stereo not drawn) | 0.5 | 51.8* | 0.6 | 40.4 | 4.2 | -0.9
CCNC(=O)NC1(C(=O)Nc2ccc3c(c2)OCCO3)CCCCC1 | 1 | -0.4 | 1 | 3.0 | -2.5 | 27.7
CCCn1c(SCC(=O)NC(C)(C)C)nnc1C(C)C | 1.1 | -7.3 | 1.2 | -15.3 | 5.1 | 14.2
COC(=O)c1cc2sc(Cl)cc2n1CC(=O)Nc1cccc(SC)c1 | 0.6 | 44.0 | 0.3 | 74.8* | 0.8 | -9.5
CCc1ccc(N/C(SCc2ccccc2C)=C(/C#N)C(=O)NCc2ccco2)cc1 | 0.4 | 57.1* | 0.4 | 63.6* | 0.1 | 16.8
CCOc1ccc(C=O)cc1CN1CCCCC1 | 1 | -2.7 | 0.9 | 12.6 | 7.0 | 0.5
CSCC[C@H](NC(=O)OC(C)(C)C)c1nnc(SCc2ccccc2)o1 | 0.2 | 78.7* | 0.4 | 60.1* | 0.3 | 5.3
CCOC(=O)C1CCCN(C(=O)CCn2nc(-c3ccccc3)ccc2=O)C1 (stereo not drawn) | 1 | 4.8 | 1 | -4.4 | 5.6 | 4.8
COC(=O)c1ccccc1NC(=O)c1cccc(COc2ccccc2Cl)c1 | 0.8 | 19.9 | 0.7 | 28.0 | 0.3 | 2.2
Cc1ccc(-n2c(SCC(N)=O)nc3c([nH]c4ccccc43)c2=O)cc1 | 0.9 | 9.0 | 0.2 | 78.6* | 0.4 | 6.0
CC(NC(=O)CC1Nc2ccccc2NC1=O)c1ccccc1 (stereo not drawn) | 0.9 | 13.5 | 1.5 | -53.3 | -6.6 | 4.9
O=S(=O)(Nc1nc(CN2CCOCC2)nc2sc3c(c12)CCCC3)c1cc(F)ccc1F | 1 | 0.1 | 0.4 | 62.6* | 11.6 | 3.1
Nc1cc(N)nc(SCc2cc(=O)oc3cc4c(cc23)CCC4)n1 | 0.5 | 50.3* | 1.3 | -27.1 | 0.6 | -6.1
CCn1c(SCC(=O)c2[nH]c(C)c(C(C)=O)c2C)nnc1-c1ccccc1 | 0.2 | 77.0* | 0.7 | 27.0 | 1.2 | 9.0
